Among the data in PubChem BioAssay (NCATS) are outcome values, retold here.

Active and inactive are the calls of the source. The call rests on the fitted dose curve; in most records, active means well fitted activation curve with a large enough effect; inconclusive means small, poorly fitted or top-dose-only effect; inactive means flat fitted curve, though single readings scatter.

A short description of the experiment: Cellular Toxicity (caspase-3) HepG2 (AID 654).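 Further: cells exposed to compound for 16 hours before reading.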 Particulars: HepG2 caspase-3 activation, luminescence, 0% = DMSO only, 100% = tamoxifen; series mostly up to 92.2 µM. An excerpt:
NIH Chemical Genomics Center [NCGC]
NIH Molecular Libraries Screening Centers Network [MLSCN]
National Institutes of Environmental Health Sciences [NIEHS]
National Toxicology Program [NTP]
We have developed a 1536-well cell-based assay for quantitative high throughput screening (qHTS) against a number of cell lines to determine in vitro caspase 3/7 of small molecules. This particular assay uses the HepG2 cell line which is derived from human hepatocellular carcinoma.
NCGC Assay Protocol Summary:
The Caspase-Glo 3/7 assay (Promega) is a homogeneous method to measure caspase-3 and caspase-7 activities in cultured cells. The quantitation of caspase 3/7 activity is based on the cleavage of a peptide-aminoluciferin substrate. After caspase cleaves the substrate the free aminoluciferin is liberated and serves as the substrate of luciferase, which generates the light. The luminescent signal is proportional to amount of caspase 3/7 activity present.
Using the Caspase-Glo 3/7 assay, the amount of caspase 3/7 activity was measured in the HepG2 cell line with complete culture medium following compound treatment for 16 hours. The assay was performed in opaque white 1536-well plates. In the screen, tamoxifen and doxorubicin were used as positive controls. Library compounds were measured for their ability to cause the activation of caspase 3/7 in the cell line, as reflected by an increase in luminescence signal, in a concentration-dependent manner. Data were normalized to the controls for basal activity (DMSO only) and 100% stimulation (100 uM tamoxifen). AC50 values were determined from concentration-response data modeled with the standard Hill equation.
qHTS protocol for caspase 3/7 assay in HepG2 cells
[Step] [Parameter] [Value] [Description]
1. Reagent; 5 uL; 1500 HepG2 cells/well
2. Time; 5 hr; 37 °C incubation
4. Controls; 23 nL; Tamoxifen 0.23 uM to 100 uM & Doxorubicin 7.0 pM to 100 uM
5. Time; 16 hr; 37 °C incubation
6. Reagent; 5 uL; Caspase-Glo 3/7 reagent
7. Time; 20 min; Room Temperature
8. Detection; Luminescence; Viewlux plate reader
Keywords: caspase 3/7, apoptosis, HepG2 cell line, luminescence, NTPHTS, NTPHTS_NCGC, NIEHS, EPA, DSSTox, MLSMR, MLSCN, NIH Roadmap, qHTS, NCGC
On to `CCC(Cl)[N+](=O)[O-]` (stereo not given), for which the outcome was inactive.
In the case of `C=CC(=O)OC` it was “inactive”.
Consider `C=CCBr`, for which the result was inactive.
Turning to `N#CCCCCC#N`, the outcome was inactive.
In the case of `Nn1cnnc1` it was “inactive”; in that of `CC(C)OS(C)(=O)=O`, “inactive”.
With `CCCCCCCCCCCCCl`, the outcome was inactive.
In the case of `CCC#N` it was “inactive”; in that of `c1ccc(OCC2CO2)cc1` (stereo not given), “inactive”; in that of `Brc1cccc(-c2ccccc2)c1`, “inactive”.
As for `O=C(O)C(Br)CBr` (stereo not given), the entry is “inactive”.
As for `CCBr`, the entry is “inactive”.
Regarding `O=C(O)c1cc(Cl)ccc1Cl`, the call was inactive.
As for `CN(C)c1ccccc1`, the entry is “inactive”; as for `C=CC(=O)OCCO`, “inactive”.
In the case of `c1ccoc1` it was “inactive”; in that of `C=CC#N`, “inactive”.
As for `N#CCBr`, the entry is “inactive”; as for `[N-]=[N+]=[N-]`, “inactive”.
Take `Clc1ccc(C(Cl)(Cl)Cl)cc1Cl`: the compound was called inactive.
In the case of `ClCc1ccccn1` it was “inactive”; in that of `Oc1c(Cl)cccc1Cl`, “inactive”; in that of `CC(C)(COCC1CO1)COCC1CO1` (stereo not given), “inactive”.
In the case of `Clc1ccc(Cl)c(Cl)c1` it was “inactive”.
As for `Cc1ccc(N=C=O)cc1N=C=O`, the entry is “inactive”.
Turning to `FC(Cl)(Cl)Cl`, the compound was classed as inactive.
As for `CCCCC(=O)Cl`, the entry is “inactive”.
As for `Cl/C=C/Cl`, the entry is “inactive”.
As for `C/C=C/C=O`, the entry is “inactive”; as for `C=C(Cl)CSC(=S)N(CC)CC`, “inactive”.
For `OCCCCO`, the compound was called inactive.
Turning to `CCNCC`, the compound was called inactive.
In the case of `C/C=C/CC#N`, the outcome was inactive.
As for `O=[N+]([O-])c1cccc2c([N+](=O)[O-])cccc12`, the entry is “inactive”; as for `CC[N+](=O)[O-]`, “inactive”.
With `c1ccc(N=NNc2ccccc2)cc1`, the result was inactive.
As for `O=C(O)C(Br)Br`, the compound was called inactive.
As for `CN(C)C(=O)Nc1ccc(Cl)cc1`, the entry is “inactive”; as for `CCCCCOC(=O)c1ccccc1C(=O)OCCCCC`, “inactive”.
In the case of `C=COC(C)=O` it was “inactive”.
